This note sets out measurements from ChEMBL document CHEMBL3988442, “University of Dundee, Small-Polar-MMV Screening Library” (2021).

The structures appear in SMILES notation. Among all 69,000 compounds or so, about 950 (1.4%) showed an effect of 50% or more. The sample holds strong results, similar compounds and a random draw of the others, so the mix is not that of the screen.

In this experiment the test system is Mycobacterium tuberculosis. Nature of the experiment: Cornell M. t heat shock assay. Note: in the data most compounds retested in dose-response had high values. On the set-up: dose or concentration left out as unconfirmed. The class given is functional, organism-based.
For `Cn1ncc2ccc(C3CCCN(Cc4cccs4)C3)nc21` (centres undefined), the “Percent Effect” value is recorded as 13.99%.
`O=C(O)C(F)(F)F.O=C([C@@H]1C[C@@H]2CCN(Cc3ccc4c(c3)OCO4)C[C@@H]2O1)N1CCCC1`: the “Percent Effect” value stood at -15.24%.
On to `Cc1cc(C(=O)N2CCN(c3nc4c(C(C)C)cccc4s3)CC2)no1`, for which the “Percent Effect” value is given as 88.51%.
As for `COCC1c2c(cnn2C)CCN1C(=O)c1cc(C)on1.O=C(O)C(F)(F)F` (centres undefined), the figure is 28.69%; as for `Oc1cccc(-c2cc(C3CCN(Cc4cncnc4)C3)ccn2)c1` (centres undefined), 20.76%; as for `Cn1cc(CN2C[C@@H]3COC[C@@H](C(=O)N4CCCCO4)[C@@H]3C2)cn1.O=C(O)C(F)(F)F.O=C(O)C(F)(F)F`, 6.742%.
As for `Cc1cnn(CCNCc2csc(-c3ccc4c(c3)OCO4)n2)c1`, the figure is 93.68%; as for `CC[C@H]1CN2CC[C@H]1C[C@@H]2CNC(=O)Nc1ccc(Br)cc1`, 4.849%; as for `Cc1nnc2n1CCN(Cc1csc(-c3cnn(C)c3)n1)C2`, -22%.
In the case of `CCOc1ccccc1CNC(=O)Cn1ccc2c(C)nn(C)c2c1=O`, the “Percent Effect” value is reported as 9.293%.
For the molecule `Cc1ccc(CN(CCCN2CCOCC2)Cc2cncn2C)o1.O=C(O)CC(O)(CC(=O)O)C(=O)O`, the “Percent Effect” value was 7.314%.
On to `CSc1ccc(CN2C[C@@H]3CC[C@@](O)(c4ccc(C)cn4)[C@@H]3C2)cc1`, for which the “Percent Effect” value worked out at 28.36%.
Then `Cc1noc(NC(=O)c2ccc(Br)s2)n1`, with 103.3%; and `CCNC(c1ccc(Br)cc1)c1cccnc1` (centres undefined), with 0.8227%; and `COc1ccc(C(=O)N2Cc3cc(C)ccc3OCC2CN(C)C)cc1.Cl` (centres undefined), with -9.159%.
For `Cc1ccsc1-c1cccc(-c2ccn(CC3CCNC3)n2)c1` (centres undefined), the “Percent Effect” value turned out to be 84.67%.
Then `O=C(O)C(F)(F)F.O=C1CC[C@H]2[C@H](CCN2c2ncccn2)N1c1ccccc1`, with 21.09%; and `Cn1cc(NC(=O)CCc2ccsc2)ccc1=O`, with 27.26%; and `Cc1cc(C2CCCN(CC(=O)N3CCCc4ccccc43)C2)n[nH]1` (centres undefined), with -30.42%.
With `O=C(Nc1cccnc1)[C@H]1CO[C@H]2CCNC[C@H]2C1.O=C(O)C(F)(F)F.O=C(O)C(F)(F)F`, the “Percent Effect” value was determined as -15.71%.
Then `Cc1ccc(Cl)cc1N1CCC(CNC(=O)CCn2ccnn2)C1` (centres undefined), with 62.44%; and `CSc1ncccc1C(=O)N1CCC2(CC1)OCCCC2O` (centres undefined), with 9.306%; and `Cc1nc(C2CCNCC2)cc(N(C)Cc2cc3cc(F)ccc3[nH]2)n1`, with 81.43%.
Then `COCCC(C)NS(=O)(=O)c1ccc(C)c(N(C)C)c1` (centres undefined), with 1.91%; and `Cc1cc(CN2CCCC2c2noc(C3CC3)n2)c2ccccc2n1` (centres undefined), with 31.64%; and `Cc1noc(C(C)Nc2ccc(N3CCOCC3)cc2C)n1` (centres undefined), with 41.84%.
Then `COc1ncc(-c2ccc(O)cc2)c(OC)n1`, with -3.595%; and `CCc1n[nH]c(C(=O)NCCn2ccnc2C)c1C`, with -101%; and `FC1(F)CCN(Cc2ccncc2)CC12CCN(Cc1ccccn1)C2.O=C(O)C(F)(F)F.O=C(O)C(F)(F)F.O=C(O)C(F)(F)F` (centres undefined), with -15.56%.
For the molecule `CO[C@H]1CN(C(=O)c2ccccn2)[C@@H]2CCCO[C@H]12.O=C(O)C(F)(F)F`, the “Percent Effect” value came out at 0.07759%.
Then `O=C(O)C(F)(F)F.O=C(c1cscn1)N1CCC2(CCN(Cc3cccs3)CC2)C1`, with 3.711%; and `CCCc1nnc(N[C@H](C)c2ccc(OC)cc2)o1`, with 32.03%; and `Cl.Cl.O=C(NCc1cncc2c1CCN(Cc1cccs1)C2)C1CC1`, with 3.264%.
As for `Cc1csc2ncc(-c3ccnc(N4CCCC[C@@H]4CO)n3)c(=O)n12`, the figure is 73.7%.
Then `Cc1cc(F)ccc1N1CCC(N2C[C@@H](CN(C)C)[C@@H](CO)C2)CC1`, with 101.8%; and `CC(C)n1cc(N2Cc3nc(N4CCOCC4)ncc3C2=O)cn1`, with -21.77%; and `CN(C)C(=O)C1(C)CN(Cc2cn(C)c3ccc(F)cc23)CCO1` (centres undefined), with 64.53%.
For the molecule `c1ccc(CNc2ccccc2N2CCCC2)nc1`, the “Percent Effect” value is on record as 50.65%.
As for `COc1cccc2[nH]c(C(=O)N3CCNCC3C(N)=O)cc12.Cl` (centres undefined), the “Percent Effect” value amounted to -10.67%.
Then `CCN1CCC2(CCN(c3ncccn3)CC2)C1=O.O=C(O)C(F)(F)F`, with -1.865%.
As for `FC1(F)CCN(Cc2cccnc2)CC12CCN(c1ccccn1)C2.O=C(O)C(F)(F)F.O=C(O)C(F)(F)F.O=C(O)C(F)(F)F` (centres undefined), the figure is 8.031%; as for `CN1CCOCC12CCN(C(=O)C1CCC1)CC2.O=C(O)C(F)(F)F`, 6.181%; as for `Cl.c1cncc(CNCc2cccs2)c1`, 5.045%.
As for `COc1cccc([C@H]2CN(C(=O)c3cc(C)on3)C[C@@H]2N)c1`, the figure is -0.4367%; as for `Cn1cc(CN2CCCC23CCN(C(=O)c2ccccc2)CC3)cn1.O=C(O)C(F)(F)F`, -27.87%.
As to `CN(C)C(C(=O)N1CCSCC1)c1ccccc1F` (centres undefined), the “Percent Effect” value was 7.911%.
Then `Cc1ccc(CNC(=O)NCc2nccn2C)c(OC(C)(C)C)c1`, with 2.123%; and `CN(C)S(=O)(=O)N1C[C@H]2C[C@H](C(=O)NCc3ccccc3)[C@@H](C1)O2`, with -32.32%.
Then `Cc1cccc(CN2CCC(NS(C)(=O)=O)CC2)n1`, with 10.63%; and `Fc1ccc(OCc2nnc([C@H]3CCN(Cc4ccncc4)C3)o2)cc1`, with 43.75%; and `CC(Cn1cccn1)NCc1csc(-c2cccs2)n1` (centres undefined), with 54.31%.
As for `CO[C@@H]1CN(c2ccccc2)S(=O)(=O)[C@@]12CCN(C(C)=O)C2`, the figure is 16.02%; as for `COc1cc(CNC(C)Cn2cccn2)cc(OC)c1` (centres undefined), -10.57%.
For `Cc1nnc(NCc2ccccc2F)c(C#N)c1C`, the “Percent Effect” value amounted to 88.29%.
For `c1ccc2sc(N3CCN(c4ncnc5c4CCC5)CC3)nc2c1`, the “Percent Effect” value was -9.42%.
As for `O=C(O)C(F)(F)F.O=C(c1ccc[nH]1)N1CCc2onc(COc3cccnc3)c2C1`, the figure is 7.093%; as for `COCCn1c2c(ccc1=O)CC(NCc1cccnc1OC)CC2.O=C(O)C(F)(F)F.O=C(O)C(F)(F)F` (centres undefined), 19.47%.
With `O=C(Nc1cccc(N2CCCC2)c1)C1CCCN1c1nccs1` (centres undefined), the “Percent Effect” value is recorded as 5.051%.
Regarding `COCC(C)N1CCc2onc(-c3ccc(C(F)(F)F)cc3)c2C1` (centres undefined), the “Percent Effect” value was determined as 16.68%.
For `O=C(O)C(F)(F)F.O=C(O)C(F)(F)F.O=C(O)C(F)(F)F.O=C1C[C@H]2[C@@H](CCN2Cc2ccccn2)N1Cc1cccnc1`, the “Percent Effect” value is reported as -6.498%.
For `COc1nccnc1N1C[C@@H]2CC[C@H](C1)N(CC=C(C)C)C2=O`, the “Percent Effect” value is recorded as -19.62%.
Regarding `Cc1noc(C)c1CN1CCCCC1c1nc(-c2ccccc2)no1` (centres undefined), the “Percent Effect” value was -13.3%.
Then `CNc1cc(C)nc(NCc2cc(C)cc3c(C)c(C)[nH]c23)n1`, with 35.24%.
With `CNc1ncc2c(n1)CN(Cc1ccc(Cl)cc1)C2=O`, the “Percent Effect” value is listed as -7.307%.
`OCC1CCN(c2ccc(NCc3ccsc3)nc2)CC1`: the “Percent Effect” value worked out at 11.8%.
Then `CC(C)c1cc(CN2CCC(CC(=O)O)CC2)no1`, with 6.455%.
Then `Cc1ccc(Nc2nccc(C3CCN(C(=O)CN)C3)n2)nc1.Cl` (centres undefined), with -1.968%; and `Cn1cccc1CN1CCc2c(nc(-c3ccccn3)[nH]c2=O)C1`, with 73.71%.
Turning to `CCNc1ncc2c(n1)CN(c1cccc(OC)c1)C2=O`, the “Percent Effect” value worked out at 4.456%.
Take `CN1CCCCC1c1ncc2c(n1)CCN(Cc1ccccc1Cl)C2` (centres undefined): the “Percent Effect” value came out at 87.15%.
In the case of `c1ccc(Oc2ccc(OC34CCCN(CC3)C4)cc2)cc1` (centres undefined), the “Percent Effect” value came to 98.13%.
Turning to `COc1ccc(-c2nc(CNCCn3cccn3)cs2)cc1`, the “Percent Effect” value amounted to 106.9%.
Then `CCS(=O)(=O)N1C[C@@H](OCc2ccccn2)[C@@H]2OCCC[C@@H]21.O=C(O)C(F)(F)F`, with -14.72%; and `CC(C)Cc1ncc2c(n1)CN(c1nccc(N(C)C)n1)C2`, with 7.671%; and `CCC1=N[C@@]2(CC[C@@H]3CN(Cc4ccccc4C)C[C@@H]32)C(=O)N1C.O=C(O)C(F)(F)F`, with -3.912%.
In the case of `CCc1cc(NCCN2CCNC2=O)n2nc(C)c(C)c2n1`, the “Percent Effect” value is reported as -8.001%.
With `O=C(NC(Cc1ccsc1)c1nccs1)C1CC1` (centres undefined), the “Percent Effect” value was -16.41%.
Turning to `COCC1c2c(cnn2C)CCN1Cc1ccc(C)cc1.O=C(O)C(F)(F)F.O=C(O)C(F)(F)F` (centres undefined), the “Percent Effect” value is listed as -35.12%.
As for `Cc1cc(C)n(C2=NC(NCCC(C)C)c3c(sc4c3CCCC4)N2)n1` (centres undefined), the figure is 11.87%; as for `COCC(C)NCc1ccc2[nH]c(C)c(C)c2c1` (centres undefined), -11.87%.
On to `CN1CCN(CC2CC2)C(=O)C12CCN(C(=O)CC(F)(F)F)CC2.O=C(O)C(F)(F)F`, for which the “Percent Effect” value is 5.441%.
With `O=C(CSCC1CC1)N1CCCC(c2nccn2Cc2ccccn2)C1` (centres undefined), the “Percent Effect” value is given as -24.76%.
Then `CO[C@H]1CCN(C(=O)Cc2ccsc2)[C@@H]2CN(CC3CC3)C[C@H]12.O=C(O)C(F)(F)F`, with -6.3%.
For the molecule `CCOc1ncccc1NC(=O)c1cccs1`, the “Percent Effect” value is given as -26.07%.
Then `COc1ccccc1CN1C[C@@H]2COC[C@]2(COCc2ccncc2)C1.O=C(O)C(F)(F)F.O=C(O)C(F)(F)F`, with -12.91%.
As to `CC(C)c1nc2c(n1C)CCN(Cc1nc(-c3ccsc3)no1)C2`, the “Percent Effect” value was determined as 103.5%.
On to `O=C(O)C(F)(F)F.c1csc(CN2CCn3c(Cn4cncn4)cnc3C2)n1`, for which the “Percent Effect” value is -82.66%.
As for `CCOCCCn1c(NC(=O)c2cc(C)on2)nc2ccccc21`, the figure is 59.74%.
As for `COCC1CN(c2ncc(F)cn2)Cc2cnn(C)c21.O=C(O)C(F)(F)F.O=C(O)C(F)(F)F` (centres undefined), the figure is 9.404%.
